PubChem BioAssay AID1159580 (chemical genetic matrix, 2015)
The whole screen tested about 5,500 compounds, of which about 2,000 (36%) were called active. Inconclusive results (about 18%) are left out. Rule as the data show it: active = normalized growth mostly below about 0.91 (no sharp cut-off); inconclusive = no clear call, values can overlap the other calls; inactive = mostly above about 0.92. The list shows a part of the results.

Experiment: chemical genetic growth profiling, strain panel (AID 1159580);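 also: tested at 20 µM; growth read once vehicle control cultures reached saturation at 30 °C; 1 = growth at the plate median or of vehicle wells; lower values mean less growth of the strain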
Conditions: growth OD

Measured: normalized growth

Cc1ccc(C(C)C)cc2c(C)ccc1-2
inactive: S. cerevisiae deletion strains, locus YJR043C, strain POL32, stronger effect = lower value 0.977 | S. cerevisiae deletion strains, locus YJR066W, strain TOR1, stronger effect = lower value 0.925 | S. cerevisiae deletion strains, locus YKL009W, strain mrt4, stronger effect = lower value 1.04 | S. cerevisiae deletion strains, locus YKL068W, stronger effect = lower value 1 | S. cerevisiae deletion strains, locus YKL085W, strain MDH1 (second series), stronger effect = lower value 1 | S. cerevisiae deletion strains, locus YKL085W, strain MDH1, stronger effect = lower value 1 | S. cerevisiae deletion strains, locus YKL160W, strain elf1, stronger effect = lower value 0.989 | S. cerevisiae deletion strains, locus YKL190W, strain CNB1, stronger effect = lower value 0.986 | S. cerevisiae deletion strains, locus YKR001C, strain vps1, stronger effect = lower value 1 | S. cerevisiae deletion strains, locus YKR026C, strain gcn3, stronger effect = lower value 1 | S. cerevisiae deletion strains, locus YKR091W, strain srl3, stronger effect = lower value 1 | S. cerevisiae deletion strains, locus YLL001W, strain dnm1, stronger effect = lower value 0.976 | S. cerevisiae deletion strains, locus YLL026W, stronger effect = lower value 0.998 | S. cerevisiae deletion strains, locus YLL041C, strain sdh2, stronger effect = lower value 1.01 | S. cerevisiae deletion strains, locus YLR027C, strain aat2, stronger effect = lower value 0.991 | S. cerevisiae deletion strains, locus YLR039C, strain RIC1, stronger effect = lower value 0.92 | S. cerevisiae deletion strains, locus YLR058C, strain SHM2, stronger effect = lower value 1 | S. cerevisiae deletion strains, locus YLR102C, strain apc9, stronger effect = lower value 1.02 | S. cerevisiae deletion strains, locus YLR113W, strain HOG1, stronger effect = lower value 1.03 | S. cerevisiae deletion strains, locus YLR221C, strain rsa3, stronger effect = lower value 1.02 | S. cerevisiae deletion strains, locus YLR258W, strain gsy2, stronger effect = lower value 0.999 | S. cerevisiae deletion strains, locus YLR262C, strain YPT6 (second series), stronger effect = lower value 1.01 | S. cerevisiae deletion strains, locus YLR262C, strain YPT6, stronger effect = lower value 0.909 | S. cerevisiae deletion strains, locus YLR268W, strain sec22, stronger effect = lower value 1.01 | S. cerevisiae deletion strains, locus YLR320W, strain mms22, stronger effect = lower value 1.01 | S. cerevisiae deletion strains, locus YLR330W, strain CHS5, stronger effect = lower value 1 | S. cerevisiae deletion strains, locus YLR342W, strain FKS1 (second series), stronger effect = lower value 0.944 | S. cerevisiae deletion strains, locus YLR342W, strain FKS1, stronger effect = lower value 1.03 | S. cerevisiae deletion strains, locus YLR357W, strain rsc2, stronger effect = lower value 0.982 | S. cerevisiae deletion strains, locus YLR370C, strain arc18, stronger effect = lower value 0.995 | S. cerevisiae deletion strains, locus YLR371W, strain rom2, stronger effect = lower value 1 | S. cerevisiae deletion strains, locus YLR384C, strain iki3, stronger effect = lower value 0.997 | S. cerevisiae deletion strains, locus YLR418C, strain cdc73, stronger effect = lower value 0.962 | S. cerevisiae deletion strains, locus YML016C, strain PPZ1, stronger effect = lower value 1 | S. cerevisiae deletion strains, locus YML032C, strain rad52, stronger effect = lower value 1.03 | S. cerevisiae deletion strains, locus YML120C, strain ndi1, stronger effect = lower value 1 | S. cerevisiae deletion strains, locus YML124C, strain tub3, stronger effect = lower value 1.02 | S. cerevisiae deletion strains, locus YMR058W, strain fet3, stronger effect = lower value 1.01 | S. cerevisiae deletion strains, locus YMR078C, strain ctf18, stronger effect = lower value 1.02 | S. cerevisiae deletion strains, locus YMR125W, strain sto1, stronger effect = lower value 1 | S. cerevisiae deletion strains, locus YMR129W, stronger effect = lower value 1.01 | S. cerevisiae deletion strains, locus YMR205C, strain PFK2, stronger effect = lower value 0.981 | S. cerevisiae deletion strains, locus YMR223W, strain ubp8, stronger effect = lower value 1.02 | S. cerevisiae deletion strains, locus YMR231W, strain pep5, stronger effect = lower value 0.978 | S. cerevisiae deletion strains, locus YMR263W, strain SAP30, stronger effect = lower value 0.993 | S. cerevisiae deletion strains, locus YMR307W, strain GAS1, stronger effect = lower value 0.914 | S. cerevisiae deletion strains, locus YNL067W, strain RPL9B, stronger effect = lower value 0.993 | S. cerevisiae deletion strains, locus YNL071W, strain lat1, stronger effect = lower value 0.991 | S. cerevisiae deletion strains, locus YNL183C, strain NPR1, stronger effect = lower value 0.981 | S. cerevisiae deletion strains, locus YNL209W, strain ssb2, stronger effect = lower value 1.01 | S. cerevisiae deletion strains, locus YNL233W, strain BNI4, stronger effect = lower value 0.989 | S. cerevisiae deletion strains, locus YNL248C, strain rpa49, stronger effect = lower value 1.02 | S. cerevisiae deletion strains, locus YNL250W, strain rad50, stronger effect = lower value 1.05 | S. cerevisiae deletion strains, locus YNL271C, strain bni1, stronger effect = lower value 1.03 | S. cerevisiae deletion strains, locus YNL298W, strain CLA4, stronger effect = lower value 1.02 | S. cerevisiae deletion strains, locus YNL307C, strain MCK1, stronger effect = lower value 0.995 | S. cerevisiae deletion strains, locus YNL322C, strain KRE1 (second series), stronger effect = lower value 0.994 | S. cerevisiae deletion strains, locus YNR049C, strain mso1, stronger effect = lower value 1 | S. cerevisiae deletion strains, locus YNR052C, strain pop2, stronger effect = lower value 1.02 | S. cerevisiae deletion strains, locus YOL006C, strain TOP1, stronger effect = lower value 1.02 | S. cerevisiae deletion strains, locus YOL012C, strain htz1 0.644 | S. cerevisiae deletion strains, locus YOL147C, strain pex11, stronger effect = lower value 1.03 | S. cerevisiae deletion strains, locus YOR001W, strain rrp6, stronger effect = lower value 1.04 | S. cerevisiae deletion strains, locus YOR061W, strain CKA2, stronger effect = lower value 1.01 | S. cerevisiae deletion strains, locus YOR069W, strain VPS5, stronger effect = lower value 1 | S. cerevisiae deletion strains, locus YOR070C, strain gyp1, stronger effect = lower value 0.994 | S. cerevisiae deletion strains, locus YOR080W, strain dia2, stronger effect = lower value 1.01 | S. cerevisiae deletion strains, locus YOR083W, strain WHI5, stronger effect = lower value 0.987 | S. cerevisiae deletion strains, locus YOR106W, strain vam3, stronger effect = lower value 1.01 | S. cerevisiae deletion strains, locus YOR136W, strain idh2, stronger effect = lower value 1.03 | S. cerevisiae deletion strains, locus YOR144C, strain elg1, stronger effect = lower value 1.02 | S. cerevisiae deletion strains, locus YOR184W, strain ser1, stronger effect = lower value 0.991 | S. cerevisiae deletion strains, locus YOR231W, strain MKK1, stronger effect = lower value 0.984 | S. cerevisiae deletion strains, locus YOR265W, strain rbl2, stronger effect = lower value 0.992 | S. cerevisiae deletion strains, locus YOR270C, strain vph1, stronger effect = lower value 1.1 | S. cerevisiae deletion strains, locus YOR290C, strain snf2, stronger effect = lower value 0.98 | S. cerevisiae deletion strains, locus YOR316C, strain cot1, stronger effect = lower value 1.02 | S. cerevisiae deletion strains, locus YPL051W, strain arl3, stronger effect = lower value 0.984 | S. cerevisiae deletion strains, locus YPL078C, strain atp4, stronger effect = lower value 0.979 | S. cerevisiae deletion strains, locus YPL106C, strain sse1, stronger effect = lower value 0.997 | S. cerevisiae deletion strains, locus YPL240C, strain hsp82, stronger effect = lower value 0.999 | S. cerevisiae deletion strains, locus YPL241C, strain CIN2, stronger effect = lower value 1 | S. cerevisiae deletion strains, locus YPL256C, strain CLN2, stronger effect = lower value 0.98 | S. cerevisiae deletion strains, locus YPR119W, strain clb2, stronger effect = lower value 1.02 | S. cerevisiae deletion strains, locus YPR141C, strain kar3, stronger effect = lower value 1.01 | S. cerevisiae deletion strains, locus YPR163C, strain tif3, stronger effect = lower value 1.04 | S. cerevisiae deletion strains, locus YPR167C, strain met16, stronger effect = lower value 1.02 | S. cerevisiae deletion strains, strain wtn01, stronger effect = lower value 1.04 | S. cerevisiae strains, strain wild type, stronger effect = lower value 0.995
